Compound activity as filed in PubChem BioAssay.
Sampled rows, rich in hits. Any-hit rate of the full collection: about 14%.
Cycloheximide cs = affects cycloheximide protein synthesis inhibition readout, counter-screen; max response, %; AID 2314; cell reporter, cycloheximide protein synthesis inhibition counterscreen; actives 12% (n = 300,000); in the data active = max response mostly above about 13%, no sharp cut-off; inactive = mostly below about 14%; note: read at 38.3 µM for the half of the compounds with a filed dose; 0% is about no effect
FBPA Giardia inh = blocks Giardia fructose-bisphosphate aldolase activity; Potency, µM (titrated, usually from 59.6 µM), without a hit: at the top dose activity, negative = inhibition, hits mostly inhibitors; purified Giardia FBPA; actives 0.71% (n = 290,000); note: potency is the fitted concentration of half-maximal effect; % is set by controls: 0 for no effect and ±100 for the full control effect; nearly all actives have a fitted effect of over 55% in size
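40 nM FBPA preincubated 10 min at RT with compound (up to 57.5 uM final), then substrate plus GAPDH/TPI/NAD/arsenate coupling and diaphorase/resazurin added. Fluorescence read after 20 min at RT, 525/598 nm.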
LmPK inh = inhibitors of Leishmania mexicana pyruvate kinase; purified LmPK, Kinase-Glo ATP luminescence, 1 h; Potency, µM (titrated, usually from 57.5 µM), without a hit: at the highest dose activity change, negative = inhibition, usual class: inhibitors; Q27686; actives 0.37% (n = 290,000); note: potency is the fitted concentration of half-maximal effect; % is set by controls: 0 for no effect and ±100 for the full control effect
Target sequence (Q27686 whole entry, looked up): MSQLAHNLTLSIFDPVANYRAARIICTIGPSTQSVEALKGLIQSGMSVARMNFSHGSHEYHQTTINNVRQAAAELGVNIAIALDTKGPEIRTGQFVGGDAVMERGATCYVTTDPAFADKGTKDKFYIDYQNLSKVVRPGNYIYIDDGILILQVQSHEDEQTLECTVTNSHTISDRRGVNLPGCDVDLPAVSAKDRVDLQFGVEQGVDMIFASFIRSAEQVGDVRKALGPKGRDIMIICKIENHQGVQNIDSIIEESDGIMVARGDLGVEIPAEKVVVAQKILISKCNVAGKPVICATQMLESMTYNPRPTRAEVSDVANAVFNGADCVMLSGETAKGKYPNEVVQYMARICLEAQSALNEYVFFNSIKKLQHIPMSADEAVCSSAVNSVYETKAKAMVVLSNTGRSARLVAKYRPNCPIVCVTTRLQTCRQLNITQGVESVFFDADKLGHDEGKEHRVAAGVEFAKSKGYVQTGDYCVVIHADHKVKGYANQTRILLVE
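0.1 nM LmPK, 0.5 mM PEP, 0.1 mM ADP; 50 mM imidazole pH 7.2, 7 mM MgCl2, 50 mM KCl; 1 h RT. Kinase-Glo luminescence readout, normalized to no-enzyme (full inhibition) and uninhibited wells.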
Shiga toxin inh = Shiga toxin inhibition | Vero cells, Shiga toxin protein synthesis inhibition reporter | inhibition, % at 38.7 µM | actives 9.2% (n = 290,000); in the data active = inhibition mostly above about 28%, no sharp cut-off; inactive = mostly below about 43%; note: 0% is about no effect
NS1 inh = influenza NS1 inhibition; Potency, µM (top dose mostly 46.1 µM), inactives show at the highest dose activity, positive = more growth; actives 0.4% (n = 270,000); AID 2326; calls by dose curve; note: potency is the fitted concentration of half-maximal effect; actives are rising curves; nearly all actives have a fitted effect of over 50% in size
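OD600 was taken as the measure of yeast growth restored by compound in an NS1-expressing S. cerevisiae strain. Cells had been washed out of glucose medium and diluted 1:100 into galactose -URA medium, pH 6.0.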
An asterisk follows results filed as active; ? = inconclusive; nt = no result given; [ ] = another dose, or the depositor's remark. Unless noted, calls come from the whole dose curve; as a rule, active = well fitted curve in the direction sought with a large enough effect; inconclusive = small, poorly fitted or top-dose-only effect, or another doubt; inactive = no such curve, though single readings can be large; an effect the other way counts as inactive or inconclusive.

SMILES	Cycloheximide cs	FBPA Giardia inh	LmPK inh	Shiga toxin inh	NS1 inh
Cc1cccc(NC(=O)c2ccc(N3CCOCC3)c([N+](=O)[O-])c2)n1	38*	-18%	-7%	72*	1%
Cc1nonc1NC(=O)CSc1nnc(N)s1	-10	8%	-2%	-6	7%
COc1ccccc1C(=O)Nc1ccccn1	36*	4%	-29%	60*	-4%
Cc1ccc(/C=[N+](\[O-])c2ccc(N(C)C)cc2)c2nsnc12	34*	?	-2%	85*	nt
CC(C)(C)OC(=O)NCCC(=O)N/N=C/c1ccc2ncccc2c1	-1	7%	-6%	25	-6%
O=C(NCCOc1ccccc1Cl)c1ncn[nH]1	1	3%	-18%	14	1%
COc1ccccc1C(=O)Nc1nsc(-c2ccccc2)n1	49*	-9%	?	79*	-59%
O=C(O)c1ccccc1C(=O)NCCc1ccc(Cl)cc1	14	7%	2%	12	nt
C=CCOc1c(Cl)cc(CNc2ccc(N(C)C)cc2)cc1OC	42*	4.5µM*	-3%	85	28%
CC(C)C(=O)Nc1nc(-c2ccc3c(c2)CCN3C(=O)C2CC2)cs1	24	-11%	-1%	59*	9%
COc1ccc(NC(=O)Nc2ccccn2)cc1OC	34*	-1%	-8%	62*	-34%
Cc1cc2nc(N)sc2cc1C	41*	-1%	?	49*	-50%
CC(C)(C)c1ccc([C@@H](O)CCCN2CCC(C(O)(c3ccccc3)c3ccccc3)CC2)cc1	nt	3%[21.7 µM]	nt	nt	nt
CCC(CC)C(=O)Nc1nc(-c2ccc3c(c2)CCN3C(=O)C2CC2)c(C)s1	-5	-4%	1%	-6	14%
O=C(NCCOc1ccccc1)c1ccccc1Cl	43*	-3%	0%	55*	-2%
C[C@]1(C(=O)NCC2CC2)C=C[C@@H](Cc2ccccc2)N1C(=O)c1ccccc1	nt	3%	nt	nt	nt
Cc1nn(Cc2ccccc2)c(Cl)c1C(=O)O	-3	9%	6%	-22	nt
CC(C)(C)Nc1nc(-c2ccc3c(c2)CCN3C(=O)C2CC2)cs1	43*	nt	3%	98*	-44%
CC(C)C[C@@H](CC(=O)N[C@@H](CCC(=O)O)CC(=O)O)NC(=O)[C@@H]1CNCC[C@H]1NC(=O)C[C@H](CCCN)NC(=O)C[C@H](Cc1ccccc1)NC(=O)[C@@H]1CCCC[C@H]1N	nt	-18%	nt	nt	nt
Cc1cccc(NC(=O)c2ccc(NC(C)c3ccccc3)c([N+](=O)[O-])c2)n1 (stereo unspecified)	16	-14%	0%	19	3%
CCSc1ccc(C(=O)Nc2ccc(Br)cn2)cc1[N+](=O)[O-]	7	-3%	-2%	20	nt
COc1ccc2nc(/C=N/NC(=O)CCNC(=O)OC(C)(C)C)ccc2c1	35*	-15%	-2%	62*	-9%
COc1ccc2nc(/C=N/NC(=O)CCCCCNC(=O)OC(C)(C)C)ccc2c1	41*	-14%	2%	138	-6%
O=C(NCCOc1ccccc1Cl)c1cc(F)c(F)cc1Cl	53*	3%	3%	74*	-18%
CC(=O)Nc1nc(-c2ccc3c(c2)CCN3S(C)(=O)=O)cs1	18*	-20%	1%	67*	5%
SMILES	Cycloheximide cs	FBPA Giardia inh	LmPK inh	Shiga toxin inh	NS1 inh
O=C(c1ccco1)N1CCC2(CC1)CN(C(c1ccccc1)c1ccccc1)C2	nt	9%	nt	nt	nt
COc1ccc(S(=O)(=O)N(CC(=O)NC2CC2)Cc2ccccc2)cc1	-5	10%	0%	21	3%
Cc1ccc(SCN2CCCCC2)cc1 (tested in a mixture with another compound)	nt	nt	nt	nt	-11%
CCOc1ccccc1-c1nnc2n1N=C(c1cc(OC)cc(OC)c1)CS2	12	-1%	nt	-6	nt
O=C(Nc1cccnc1)c1ccc(N2CCCC2)c([N+](=O)[O-])c1	29*	-11%	1%	48	1%
COc1ccc(NC(=O)Nc2cc(C(C)(C)C)on2)cc1OC	-3	nt	-1%	-17	-30%
O=C(CN1CCOCC1)Nc1nc(-c2ccc3c(c2)CCN3S(=O)(=O)c2ccccc2)cs1	8	-3%	2%	-15	12%
COc1cc(SC)ccc1C(=O)NCCOc1ccc(F)cc1	45*	-5%	0%	74*	-20%
CSc1ccc(Cl)c(C(=O)NCCOc2ccccc2)c1	26*	nt	2%	34	-17%
CCc1ccc(OCCNC(=O)c2cc(SC)ccc2Cl)cc1	-3	8%	3%	-2	-55%
CCOC(=O)c1c(S(=O)(=O)NCC(=O)NCc2ccc(C)cc2)c(C)n(C)c1C	-1	nt	0%	-8	-2%
CC1CC(C)CN(S(=O)(=O)c2ccc3c(c2)CCN3C(=O)C2CC2)C1 (stereo unspecified)	-2	nt	0%	1	14%
O=C(CSC1CN(C(c2ccccc2)c2ccccc2)C1)N/N=C/c1ccccc1	1	-9%	7%	-8	-11%
Cc1ccc(Cl)cc1N1CCN(S(=O)(=O)c2cn(C)cn2)CC1	-9	-6%	-3%	-7	-3%
O=C(NCCc1ccccc1)c1ccccc1Cl	13*	5%	-11%	6	-3%
CCSc1ccc(C(=O)Nc2cccc(C)n2)cc1[N+](=O)[O-]	10.0*	-2%	4%	23*	2%
CCC1=C2CC[C@H]3C(=O)N(c4ccccc4)C(=O)[C@H]3[C@H]2[C@@]2(Cc3ccccc3)C(=NCc3ccccc3)OC(=O)N2C1=O	nt	3%	nt	nt	nt
O=C(CSS(=O)(=O)O)N1CCN(C(=O)c2ccoc2)CC1	6	-4%	4%	-8	8%
Cc1nn(Cc2ccccc2)c(Cl)c1C(=O)NCCc1ccccc1	56*	3%	0%	60*	-11%
O=C(Nc1ccc(Cl)c(Cl)c1)Nc1ccccn1	46*	4%	2%	66*	-3%
Cc1cccc(NC(=O)c2ccc(N(C)C3CCCCC3)c([N+](=O)[O-])c2)n1	21*	-15%	7%	58*	-1%
CC(=O)Nc1ccc(NC(=O)Nc2ccc3c(c2)N(C)C(=O)CS3)cc1	7	18%	1%	8	nt
CN1C(=O)CSc2ccc(NC(=O)Nc3ccccn3)cc21	50*	0%	7%	39	-9%
C=CCOc1c(Cl)cc(CNc2ccc(C)c(Cl)c2)cc1OC	-3	-4%	3%	-10	0%
COc1ccc(OCCNC(=O)c2ccccc2Cl)cc1	11	4%	4%	28	-1%
SMILES	Cycloheximide cs	FBPA Giardia inh	LmPK inh	Shiga toxin inh	NS1 inh
C=CCOC(=O)[C@H](O)[C@@H](O)C(=O)OCC=C	nt	-1%	nt	nt	nt
Cc1ccc(C)c2sc(NC(=O)c3ccc(N4CCCCC4)c([N+](=O)[O-])c3)nc12	-2	0%	1%	35	6%
Cc1cccc(NC(=O)c2ccc(N3CCCCC3)c([N+](=O)[O-])c2)n1	46*	-29%	-27%	69*	-112%
CC(C)c1ccc2nc(N)sc2c1	26*	7%	4%	64*	nt
CC(C)(C)OC(=O)NCCC(=O)N/N=C/c1ccc2nccnc2c1	-3	1%	-1%	-6	1%
O=C(c1ccccc1)c1ccc(OCC(O)CNCc2cccc(Cl)c2)cc1 (stereo unspecified)	1	?	0%	2	-5%
